From PubChem BioAssay (NCI) come the findings set out here.

SMILES strings stand for the structures. Compounds without any hit were thinned out: in the full panel of roughly 83,000, 20% have a hit.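 Assay: single dose, 48 h. Readout: percent growth (0 = no net growth; negative = cell death). Active: <10.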 A number with no mark means an inactive call. Calls of active or inactive are those of the source.

What all share (assay): NCI-60 one-dose screen, 48 h (100 = growth as untreated, 0 = no growth, -100 = all killed)
What all share (conditions): 10 µM unless noted

The subject of assay [1] is SK-MEL-2 melanoma.
Assay [2] relates to EKVX NSCLC.
The subject of assay [3] is SN12C renal.
Assay [4] has as its system UO-31 renal.
Assay [5] relates to TK-10 renal.
Assay [6] deals with ACHN renal.
Assay [7] deals with CAKI-1 renal.
For assay [8], the system named is A498 renal.
Assay [9] concerns CCRF-CEM leukemia.
In assay [10] the test system is MOLT-4 leukemia.

Regarding `O=C(c1ccc(OCCN2CCOCC2)cc1)C1[C@H](c2ccc(Cl)cc2)[C@@H](c2ccccc2)NC12C(=O)Nc1ccc(Cl)cc12` (stereo not given in full), the growth in assay [1] was 35%; in assay [2], 23.1%; in assay [3] it was 13.5%; in [4], 19.1%; in [5] it was 49.7%; in assay [6] it was 9.92% (active). In addition, the growth in assay [7] is 14.8%; in assay [8], 88%; in [9] it was 31%; in assay [10], -28.2% (active).

Consider `Cc1ccc(-c2nc(Nc3ccccc3S(N)(=O)=O)c3ccccc3n2)cc1`, for which the growth was 102% in assay [1]; 74.1% in [2]; 51.8% in assay [3]; 50.4% in [4]; 151% in assay [5]; 74% in assay [6]. In addition, the growth in assay [7] was 78%; in assay [8], 118%; in [9], 76.1%; in assay [10] it was 78.5%.

As to `S=C(NCCc1ccccc1)Nc1ccc(OCc2nc3ccccc3[nH]2)cc1`, the growth in assay [1] is 121%; in assay [2], 101%; in assay [3] it was 96.8%; in [4], 84.3%; in assay [5], 112%; in [6], 104%. The growth in assay [7] is 87.3%; in [8], 111%; in assay [9], 96.7%; in assay [10], 100%.

With `OCC1(CCCc2ccccc2)CCCN(c2nccc3ccccc23)C1` (stereo not given), the growth was 30.7% in assay [1]; 23.4% in assay [2]; 44.4% in assay [3]; 26.9% in [4]; 50.1% in assay [5]; 51.8% in assay [6]. Also, the growth in assay [7] is 38.6%; in assay [8], 63.3%; in [9] it was 49.2%; in [10] it was 32.3%.

For `Cc1cccc(Nc2nc3ccccc3nc2/C=C/c2ccc(F)cc2)c1`, the growth in assay [1] was 98.3%; in assay [2], 83.7%; in [3], 90.9%; in assay [4], 67.9%; in assay [5] it was 151%; in assay [6] it was 89.9%. The growth is 79.9% in assay [7], 112% in assay [8], 97.1% in assay [9] and 80.9% in [10].

On to `COc1ccc2[nH]cc(-c3cc(N)n4nc(-c5cn(C)c6ccccc56)cc4n3)c2c1`, for which the growth in assay [1] is -96% (active); in assay [2], -82.8% (active); in assay [3], -73.2% (active); in assay [4], -93.7% (active); in assay [5] it was -95.3% (active); in [6], -100% (active). In addition, the growth is -96% (active) in assay [7], -80.6% (active) in assay [8], -39.3% (active) in assay [9] and -41.4% (active) in [10].

`C=C1CCC2C3(C)COC(c4ccccc4)OC3CCC2(C)C1CC(NCc1ccccc1)C1=CCOC1=O` (stereo not given): the growth in assay [1] is 101%; in [2], 73.8%; in assay [3], 79.4%; in [4] it was 56.7%; in [5], 76%; in assay [6] it was 86.4%. For the same compound, the growth in [7] is 58.1%; in assay [8], 76.6%; in [9], 101%; in assay [10], 61.1%.

Regarding `N#Cc1c(-c2cccnc2)cc(-c2ccc3ccccc3c2)[nH]c1=O`, the growth was 110% in [1]; 87.1% in assay [2]; 74.3% in assay [3]; 79% in assay [4]; 109% in assay [5]; 90.2% in assay [6]. Also, the growth is 89.7% in assay [7], 111% in assay [8], 82% in [9] and 91.5% in assay [10].

As to `Cc1ccc(NCC(=O)Cn2cc(COc3ccc(C=Nc4cnc5ccccc5c4)cc3)nn2)cc1`, the growth in assay [1] was 136%; in assay [2], 106%; in assay [3], 99.9%; in [4] it was 90.1%; in assay [5], 109%; in [6], 107%. In addition, the growth in [7] was 97%; in assay [8], 124%; in assay [9], 102%; in [10], 108%.

Regarding `Cc1ccccc1[C@H]1C(C(=O)c2ccc(Cl)cc2)C2(N[C@@H]1c1ccccc1)C(=O)Nc1ccc(Br)cc12` (stereo not given in full), the growth in [1] was -11.2% (active); in assay [2], 26.4%; in assay [3], -82.1% (active); in [4], 14.1%; in assay [5] it was 41.6%; in assay [6], 7.11% (active). Besides, the growth in assay [7] is 23%; in assay [8], 44.3%; in assay [9], 5.11% (active); in assay [10] it was -2.55% (active).

With `N/N=C(\N)c1c(N)nc(=S)[nH]c1-c1ccc(Cl)cc1Cl`, the growth in assay [1] is 109%; in [2], 116%; in assay [3] it was 105%; in [4] it was 85.8%; in assay [5], 147%; in [6], 107%. In addition, the growth in assay [7] is 96.9%; in [8], 125%; in assay [9], 94.6%; in [10] it was 90.1%.

With `CCOC(=O)/C=C/c1cccc2c1C(=O)NC(C)(c1cc3cc(Br)ccc3oc1=O)N2` (stereo not given), the growth in assay [1] is 5.72% (active); in [2], 43.8%; in assay [3], 53.3%; in assay [4], 19.8%; in assay [5], 58.4%; in [6], 28.1%. Moreover, the growth in [7] is 20.2%; in assay [8], 59.8%; in assay [9] it was 36.8%; in assay [10], 30.4%.

For the compound `CC1=C(C(=O)c2ccccc2)C(c2cccc(Cl)c2Cl)n2c(nc3ccccc32)N1` (stereo not given), the growth in assay [1] was 76%; in assay [2] it was 46.3%; in assay [3] it was 53.6%; in assay [4], 67.7%; in [5], 102%; in assay [6], 71.9%. Also, the growth in [7] was 47%; in assay [8], 116%; in [9], 40.5%; in [10], 45.6%.
